Data published in PubChem BioAssay (NCATS).
Several values for one entry are separate records, joined by “and”; a condition that tells them apart may be missing. Equal entries are not always repeated. Records with an inconclusive call do not appear. Entries that show only a call come without a potency. A structure can be active in one record and inactive in another. Activity calls are given as the source filed them. Unless noted, calls come from the whole dose curve; as a rule, active = well fitted curve in the direction sought with a large enough effect; inconclusive = small, poorly fitted or top-dose-only effect, or another doubt; inactive = no such curve, though single readings can be large; an effect the other way counts as inactive or inconclusive.

What was measured:
[1] = Primary qHTS for inhibitors of nuclear receptor binding SET domain protein 2 (NSD2) in an RCH-ACV wild type WT cells (2C) (AID 1645877); note: nearly all actives have a fitted effect of over 70% in size; note: potency is the fitted concentration of half-maximal effect
[2] = biological target: Glutathione peroxidase 1 (Homo sapiens) (UniProt P07203); experiment: Primary qHTS Assay for Inhibitors of Recombinant Selenoprotein Glutathione Peroxidase 1 (GPX1) (AID 1845191); note: nearly all actives have a fitted effect of over 65% in size; note: potency is the fitted concentration of half-maximal effect
Method in brief: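 GPX1 10 nM, GR 100 nM, GSH 1 mM, NADPH 0.5 mM, CHP 0.5 mM (final). 30-min cpd preincubation, RT. Ex340/Em450 read t=0, t=15 min.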

[3] = biological target: Phospholipid hydroperoxide glutathione peroxidase GPX4 (Homo sapiens) (UniProt P36969); experiment: Primary qHTS Assay for Inhibitors of Recombinant Selenoprotein Glutathione Peroxidase 4 (GPX4) (AID 1845192); note: nearly all actives have a fitted effect of over 65% in size; note: potency is the fitted concentration of half-maximal effect
Method in brief: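 qHTS, GR-coupled: GPX4 200 nM + cpd 30 min RT → GSH 1 mM, NADPH 0.5 mM, GR 100 nM → CHP 0.5 mM start; fluor 340/450 at t0 and t15 min; no-enzyme wells as control.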

[4] = Primary fluorescence-based thiol-reactive (MSTI) qHTS assay for identification of artifact compounds. (AID 1845221); note: nearly all actives have a fitted effect of over 65% in size; note: potency is the fitted concentration of half-maximal effect
Method in brief: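 Curve-fitted percent inhibition (4-parameter Hill) derived from fluorescence, Ex 525/Em 598 nm, scaled with Acetyl-MSTI and MSTI; 1 h incubation at room temperature.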

[5] = system: Nanoluciferase (engineered Oplophorus gracilirostris luciferase); experiment: Primary Nanoluciferase (NLuc) qHTS assay for identification of artifact compounds. (AID 1845222);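 note: NLuc secreted into diluted conditioned medium of S16 cells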
Method in brief: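 Using secreted nanoluciferase in S16 culture medium (0.22 um filtered, 1:55 dilution), compounds were preincubated 15 min at RT. Signal was generated with Nano-Glo reagent (1:100) over 5 min.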

[6] = Primary redox qHTS assay for identification of artifact compounds. (AID 1845223); note: potency is the fitted concentration of half-maximal effect
Method in brief: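 Redox-cycling detection via DTT (250 uM final) oxidation coupled to Amplex Red (25 uM)/HRP (250 mU/mL) in HBSS. 15 min preincubation plus 30 min after DTT, room temperature. Ex/Em 525/598 nm; 4-parameter Hill fit against DMSO and 10 uM DA3003.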

[7] = biological target: Catechol O-methyltransferase (Homo sapiens) (UniProt P21964); experiment: Confirmatory Screen for Target Class Profiling of Small Molecule Inhibitors of Methyltransferases (AID 1745852; calls by dose curve; note: potency is the fitted concentration of half-maximal effect); conditions: MTase-Glo luminescence, SAH detection, recombinant enzyme; measured here: COMT max response; stronger effect = lower value
[8] = biological target: Guanidinoacetate N-methyltransferase (Homo sapiens) (UniProt Q14353); experiment: as above; conditions: MTase-Glo luminescence, SAH detection, recombinant enzyme; activity change, negative = inhibition: at 57.3 µM (top of the series) unless noted
[9] = biological target: Nicotinamide N-methyltransferase (Homo sapiens) (UniProt P40261); experiment: as above; conditions: MTase-Glo luminescence, SAH detection, recombinant enzyme; measured here: NNMT max response; stronger effect = lower value
[10] = biological target: Phenylethanolamine N-methyltransferase (Homo sapiens) (UniProt P11086); experiment: as above; conditions: MTase-Glo luminescence, SAH detection, recombinant enzyme; measured here: PNMT max response; stronger effect = lower value
[11] = biological target: Luciferin 4-monooxygenase (Photinus pyralis) (UniProt P08659); experiment: Primary firefly luciferase (FLuc) qHTS assay for identification of artifact compounds. (AID 1845220); note: nearly all actives have a fitted effect of over 60% in size
Method in brief: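 In this counter-screen for luciferase artifacts, test compounds met substrate (10 uM each luciferin and ATP) before 10 nM enzyme started the reaction. Light output was measured 5 min later.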

[12] = NCATS anti-infectives library activity on HEK293 viability as a counter-qHTS vs the C. elegans viability qHTS (AID 1745854);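 note: HEK293 cells exposed to compounds for 24 hr before the viability read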
Method in brief: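 Compound titrations (final up to 41.7 uM) were incubated with HEK293 cells for 24 hr at 37C under 5% CO2. Viable cells were quantified with CellTiter-Glo after 10 min at ambient temperature.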

[13] = biological target: Rap guanine nucleotide exchange factor 3 (Homo sapiens) (UniProt O95398); experiment: Confirmatory qHTS for antagonist of cAMP-regulated guanine nucleotide exchange factor 3 (EPAC1) (AID 1645880); conditions: EPAC1 Rap1B-BODIPY-GDP exchange, fluorescence; note: potency is the fitted concentration of half-maximal effect; nearly all actives have a fitted effect of over 55% in size
Method in brief: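 Released BODIPY-GDP fluoresces less than Rap1-bound BODIPY-GDP; the signal is followed at 480/540 nm at 5-min intervals over 30 min, after 5 min at room temperature. Reactions contain 100 nM EPAC1, 250 nM RAP1B-BODIPY-GDP and 50 uM GDP; results are normalized to ATA and DMSO.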

[14] = biological target: Rap guanine nucleotide exchange factor 3 (Homo sapiens) (UniProt O95398); experiment: Confirmatory qHTS for agonist of cAMP-regulated guanine nucleotide exchange factor 3 (EPAC1) (AID 1645881);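 note: EPAC1 catalysed release of BODIPY-GDP from Rap1B seen as fluorescence loss; nearly all actives have a fitted effect of over 75% in size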
[15] = biological target: Rap guanine nucleotide exchange factor 4 (Homo sapiens) (UniProt Q8WZA2); experiment: Confirmatory qHTS for agonist of cAMP-regulated guanine nucleotide exchange factor 4 (EPAC2) (AID 1645884);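 note: nucleotide exchange releases bodipy-GDP from Rap1 and this lowers its fluorescence; nearly all actives have a fitted effect of over 65% in size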
[16] = biological target: Rap guanine nucleotide exchange factor 4 (Homo sapiens) (UniProt Q8WZA2); experiment: Confirmatory qHTS for antagonist of cAMP-regulated guanine nucleotide exchange factor 4 (EPAC2) (AID 1645885); conditions: EPAC2 Rap1B-BODIPY-GDP exchange fluorescence, biochemical; note: potency is the fitted concentration of half-maximal effect; nearly all actives have a fitted effect of over 25% in size
[17] = biological target: Rap guanine nucleotide exchange factor 3 (Homo sapiens) (UniProt O95398); experiment: Counterscreen qHTS for antagonist of cAMP-regulated guanine nucleotide exchange factor 3 (EPAC1) (AID 1645888)
Method in brief: (§1)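 Measured: fluorescence of BODIPY-GDP bound to Rap1B, which falls as exchange proceeds. Conditions include 50 uM competing GDP, 5 and 30 min reads, and a later cAMP challenge for antagonist detection.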

[18] = biological target: Rap guanine nucleotide exchange factor 3 (Homo sapiens) (UniProt O95398); experiment: Counterscreen qHTS for agonist of cAMP-regulated guanine nucleotide exchange factor 3 (EPAC1) (AID 1645889); note: nearly all actives have a fitted effect of over 40% in size
Method in brief: as §1

Sequence of Catechol O-methyltransferase (Homo sapiens) (P21964 whole entry, looked up): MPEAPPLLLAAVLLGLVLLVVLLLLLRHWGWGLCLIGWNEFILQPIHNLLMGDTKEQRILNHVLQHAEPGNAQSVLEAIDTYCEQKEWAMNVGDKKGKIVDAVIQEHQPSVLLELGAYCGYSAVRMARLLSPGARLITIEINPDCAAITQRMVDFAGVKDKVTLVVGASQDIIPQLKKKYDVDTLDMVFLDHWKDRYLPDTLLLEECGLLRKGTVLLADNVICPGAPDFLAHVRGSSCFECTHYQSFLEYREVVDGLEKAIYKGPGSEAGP
Sequence of Glutathione peroxidase 1 (Homo sapiens) (P07203 whole entry, looked up): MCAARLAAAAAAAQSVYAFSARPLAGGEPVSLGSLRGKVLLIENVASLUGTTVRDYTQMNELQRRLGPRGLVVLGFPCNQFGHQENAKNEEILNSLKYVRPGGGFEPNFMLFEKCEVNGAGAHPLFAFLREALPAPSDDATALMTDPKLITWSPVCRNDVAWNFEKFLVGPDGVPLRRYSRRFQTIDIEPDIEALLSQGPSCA
Sequence of Rap guanine nucleotide exchange factor 3 (Homo sapiens) (O95398 whole entry, looked up): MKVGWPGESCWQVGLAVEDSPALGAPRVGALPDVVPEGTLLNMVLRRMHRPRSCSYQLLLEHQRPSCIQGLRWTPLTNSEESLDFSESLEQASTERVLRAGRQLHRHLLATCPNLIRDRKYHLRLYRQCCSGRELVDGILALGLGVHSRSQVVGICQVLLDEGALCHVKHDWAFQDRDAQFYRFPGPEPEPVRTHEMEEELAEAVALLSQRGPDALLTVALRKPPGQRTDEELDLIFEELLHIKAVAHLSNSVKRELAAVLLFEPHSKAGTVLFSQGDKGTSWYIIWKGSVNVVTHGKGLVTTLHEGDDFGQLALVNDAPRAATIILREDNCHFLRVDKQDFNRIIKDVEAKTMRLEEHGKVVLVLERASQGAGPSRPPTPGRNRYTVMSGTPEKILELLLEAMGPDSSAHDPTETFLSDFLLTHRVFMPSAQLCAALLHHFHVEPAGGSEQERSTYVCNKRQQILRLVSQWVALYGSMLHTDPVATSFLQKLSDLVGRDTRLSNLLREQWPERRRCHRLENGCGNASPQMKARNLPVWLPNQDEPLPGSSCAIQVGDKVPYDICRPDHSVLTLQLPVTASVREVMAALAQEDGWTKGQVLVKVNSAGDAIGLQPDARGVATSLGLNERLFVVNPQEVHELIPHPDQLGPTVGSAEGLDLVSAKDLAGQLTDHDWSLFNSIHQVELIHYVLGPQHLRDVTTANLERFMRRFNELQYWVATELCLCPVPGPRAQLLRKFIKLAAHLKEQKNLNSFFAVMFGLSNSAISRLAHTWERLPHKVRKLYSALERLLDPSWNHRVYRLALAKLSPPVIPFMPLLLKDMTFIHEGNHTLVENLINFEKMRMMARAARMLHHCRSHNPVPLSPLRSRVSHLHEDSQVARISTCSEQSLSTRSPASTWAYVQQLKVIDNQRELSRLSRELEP
Sequence of Nicotinamide N-methyltransferase (Homo sapiens) (P40261 whole entry, looked up): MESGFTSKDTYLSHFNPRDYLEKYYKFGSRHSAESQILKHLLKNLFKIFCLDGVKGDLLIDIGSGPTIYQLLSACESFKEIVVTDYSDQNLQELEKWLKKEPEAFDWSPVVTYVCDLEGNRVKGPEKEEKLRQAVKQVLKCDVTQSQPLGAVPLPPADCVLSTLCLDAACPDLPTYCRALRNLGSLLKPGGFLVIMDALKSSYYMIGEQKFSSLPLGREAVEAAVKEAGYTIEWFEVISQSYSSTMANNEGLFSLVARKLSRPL
Sequence of Phospholipid hydroperoxide glutathione peroxidase GPX4 (Homo sapiens) (P36969 whole entry, looked up): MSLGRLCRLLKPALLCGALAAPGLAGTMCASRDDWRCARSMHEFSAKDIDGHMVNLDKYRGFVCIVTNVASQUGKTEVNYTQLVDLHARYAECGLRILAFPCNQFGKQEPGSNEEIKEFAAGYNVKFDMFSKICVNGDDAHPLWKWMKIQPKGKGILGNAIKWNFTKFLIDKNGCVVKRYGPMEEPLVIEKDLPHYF
Sequence of Phenylethanolamine N-methyltransferase (Homo sapiens) (P11086 whole entry, looked up): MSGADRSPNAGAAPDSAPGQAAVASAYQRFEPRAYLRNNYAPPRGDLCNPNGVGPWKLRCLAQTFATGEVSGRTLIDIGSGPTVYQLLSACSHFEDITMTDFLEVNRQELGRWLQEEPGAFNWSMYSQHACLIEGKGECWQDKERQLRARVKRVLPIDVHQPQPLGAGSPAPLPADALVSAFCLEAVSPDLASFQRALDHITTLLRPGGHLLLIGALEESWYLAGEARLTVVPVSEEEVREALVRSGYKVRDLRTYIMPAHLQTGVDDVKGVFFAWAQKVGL
Sequence of Rap guanine nucleotide exchange factor 4 (Homo sapiens) (Q8WZA2 whole entry, looked up): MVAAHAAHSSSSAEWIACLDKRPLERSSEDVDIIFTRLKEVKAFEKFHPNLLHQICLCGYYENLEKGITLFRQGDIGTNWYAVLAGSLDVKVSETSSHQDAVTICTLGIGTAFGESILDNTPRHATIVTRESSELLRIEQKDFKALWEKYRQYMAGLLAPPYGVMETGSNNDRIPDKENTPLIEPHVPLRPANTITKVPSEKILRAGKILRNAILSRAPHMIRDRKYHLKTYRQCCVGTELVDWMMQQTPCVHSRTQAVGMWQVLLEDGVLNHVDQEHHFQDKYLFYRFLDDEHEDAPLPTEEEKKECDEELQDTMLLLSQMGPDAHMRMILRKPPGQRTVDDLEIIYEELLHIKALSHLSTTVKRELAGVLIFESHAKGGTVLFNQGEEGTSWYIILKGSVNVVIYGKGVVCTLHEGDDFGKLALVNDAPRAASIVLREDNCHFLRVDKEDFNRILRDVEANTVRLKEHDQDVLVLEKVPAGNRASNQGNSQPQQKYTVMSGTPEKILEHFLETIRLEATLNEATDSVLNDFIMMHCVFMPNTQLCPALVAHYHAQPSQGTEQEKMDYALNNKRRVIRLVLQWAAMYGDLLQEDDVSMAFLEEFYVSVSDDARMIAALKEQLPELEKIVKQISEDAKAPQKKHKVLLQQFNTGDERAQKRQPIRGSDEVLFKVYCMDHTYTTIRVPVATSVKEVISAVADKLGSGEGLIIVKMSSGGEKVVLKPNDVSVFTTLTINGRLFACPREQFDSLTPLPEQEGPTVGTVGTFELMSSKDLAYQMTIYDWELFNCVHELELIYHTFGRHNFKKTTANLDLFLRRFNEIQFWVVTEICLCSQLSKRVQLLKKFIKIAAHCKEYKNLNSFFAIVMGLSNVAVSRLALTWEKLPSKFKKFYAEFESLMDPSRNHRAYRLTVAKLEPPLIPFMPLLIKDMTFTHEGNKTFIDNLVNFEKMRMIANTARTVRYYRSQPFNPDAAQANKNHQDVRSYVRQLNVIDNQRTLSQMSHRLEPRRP

Compound: Cc1c(NC(=O)OC[C@@H]2COCCN2)cn2ncnc(Nc3ccc4c(cnn4Cc4cccc(F)c4)c3)c12
- Potency [1]: 14.8 µM (active)
- Potency [2]: inactive
- Potency [3]: inactive
- Potency [4]: inactive
- Potency [5]: inactive
- Potency [6]: inactive

Compound: Cn1c(CNc2ccc(C(=N)N)cc2)nc2cc(C(=O)N(CCC(=O)O)c3ccccn3)ccc21
- activity [7]: -2.15%
- activity change, negative = inhibition [8]: 1.99%
- activity [9]: -1.22%
- activity [10]: -0.426%
- Potency [2]: inactive
- Potency [3]: inactive
- Potency [11]: inactive
- Potency [4]: inactive
- Potency [5]: inactive
- Potency [6]: inactive

Compound: COc1ccc(CC2SC(=O)NC2=O)cc1C(=O)NCc1ccc(C(F)(F)F)cc1 (stereo not given)
- Potency [2]: inactive

Compound: Nc1ccccc1NC(=O)c1ccc(CNc2nccc(-c3cccnc3)n2)cc1
- activity [7]: -14%
- activity change, negative = inhibition [8]: -1.06%
- activity [9]: -33.2%
- activity [10]: -7.44%
- Potency [12]: inactive
- Potency [2]: inactive
- Potency [11]: inactive
- Potency [4]: inactive
- Potency [5]: inactive
- Potency [6]: inactive

Compound: CC(O)C1C(=O)N2C(C(=O)O)=C(SC3CNC(C(=O)N(C)C)C3)C(C)C12 (stereo not given)
- Potency [1]: inactive
- Potency [3]: inactive
- Potency [4]: inactive
- Potency [5]: inactive

Compound: CC(C)(C)c1cnc(CSc2cnc(NC(=O)C3CCNCC3)s2)o1
- Potency [1]: 0.148 µM (active)
- Potency [3]: inactive

Compound: CC(C)c1cc(C(=O)N2Cc3ccc(CN4CCN(C)CC4)cc3C2)c(O)cc1O
- Potency [1]: 129 nM (active) and 166 nM (active)
- Potency [2]: inactive
- Potency [4]: inactive
- Potency [5]: inactive
- Potency [6]: inactive

Compound: O=C(O)[C@H](Cc1c[nH]c2ccccc12)N1C(=O)c2ccccc2C1=O
- Potency [2]: inactive
- Potency [3]: inactive

Compound: Cc1coc2c1C(=O)C(=O)c1c-2ccc2c1CCCC2(C)C
- Potency [13]: 53.6 µM (active)
- outcome [14]: inactive
- outcome [15]: inactive
- Potency [16]: 30.1 µM (active)
- outcome [17]: inactive
- outcome [18]: inactive
- activity [7]: -26.5%
- Potency [8]: 24.1 µM (active)
- activity [9]: -48.9%
- activity [10]: -37.9%
- Potency [12]: inactive
- Potency [2]: inactive
- Potency [4]: 1.34 µM (active)
- Potency [5]: inactive
- Potency [6]: 9.47 µM (active)

Compound: COC(=O)C[C@](O)(CCCC(C)(C)O)C(=O)O[C@@H]1C(OC)=C[C@]23CCCN2CCc2cc4c(cc2[C@H]13)OCO4
- Potency [2]: inactive
- Potency [3]: inactive

Compound: CC(C)(C)NC(=O)[C@H]1CN(Cc2cccnc2)CCN1C[C@@H](O)C[C@@H](Cc1ccccc1)C(=O)N[C@H]1c2ccccc2C[C@H]1O
- outcome [14]: inactive
- outcome [15]: inactive
- Potency [16]: 44.1 µM (active)

Compound: CC(=O)Nc1sc2c(c1-c1nc3ccccc3s1)CNC2
- Potency [1]: 2.9 µM (active)
- Potency [2]: 3.6 µM (active)
- Potency [4]: inactive
- Potency [5]: inactive
- Potency [6]: inactive

Compound: Nc1cccc(-c2cc3c(Oc4cccc(O)c4)ncnc3[nH]2)c1
- activity [7]: -47.2%
- Potency [8]: 30.4 µM (active)
- activity [9]: -47.2%
- activity [10]: -55.3%
- Potency [2]: inactive
- Potency [3]: inactive and 14.3 µM (active)
- Potency [11]: inactive
- Potency [4]: 9.47 µM (active)
- Potency [5]: inactive
- Potency [6]: inactive

Compound: COc1ccc(-n2nc(C(N)=O)c3c2C(=O)N(c2ccc(N4CCCCC4=O)cc2)CC3)cc1
- Potency [12]: inactive
- Potency [2]: inactive
- Potency [3]: inactive
- Potency [4]: inactive
- Potency [5]: inactive
- Potency [6]: inactive

Compound: Cc1cc(N2CCOCC2)cc2[nH]c(-c3c(NC[C@@H](O)c4cccc(Cl)c4)cc[nH]c3=O)nc12
- Potency [1]: 2.35 µM (active)
- Potency [11]: inactive
- Potency [4]: 1.68 µM (active)
- Potency [5]: inactive
- Potency [6]: inactive

Compound: CN(C)c1nc(Cc2ccc(NC(=O)c3ccc4ccccc4c3)cc2)nc(Cl)c1CC(=O)O
- Potency [1]: inactive
- Potency [2]: inactive
- Potency [4]: inactive
- Potency [5]: inactive
- Potency [6]: inactive

Compound: Cc1c(CN2CCN(S(C)(=O)=O)CC2)sc2c(N3CCOCC3)nc(-c3cnc(N)nc3)nc12
- activity [7]: -10.4%
- activity change, negative = inhibition [8]: -5.48%
- activity [9]: -17.8%
- activity [10]: -14.7%
- Potency [2]: inactive
- Potency [3]: inactive
- Potency [11]: inactive
- Potency [4]: inactive
- Potency [5]: inactive
- Potency [6]: inactive

Compound: Cc1ccc(S(=O)(=O)Nc2cc(Cl)ccc2C(=O)Nc2nc(-c3ccccc3)cs2)cc1
- Potency [2]: inactive

Compound: Cn1c2cc(S(C)=O)sc2c2cnn(Cc3cccc(N)c3)c(=O)c21 (stereo not given)
- Potency [2]: inactive
- Potency [3]: inactive

Compound: COc1c(N2C[C@@H]3CCCN[C@H]3C2)c(F)cc2c(=O)c(C(=O)O)cn(C3CC3)c12
- Potency [1]: inactive
- Potency [3]: 18 µM (active)

Compound: C[C@@H]1CN(CC(=O)Nc2ccc3c(c2)Cc2cccc(-c4cc(=O)cc(N5CCOCC5)o4)c2S3)C[C@H](C)O1
- Potency [2]: inactive

Compound: C=C1C(=CC=C2CCC[C@]3(C)[C@@H]([C@H](C)C=C[C@H](C)C(C)C)CC[C@@H]23)C[C@@H](O)C[C@@H]1O
- Potency [2]: inactive
- Potency [3]: inactive

Compound: O=C1CCC[C@@H]2[C@H]3CCC[N+]4([O-])CCC[C@@H](CN12)[C@@H]34 (stereo not given in full)
- Potency [1]: inactive
- Potency [3]: inactive
- Potency [11]: inactive
- Potency [4]: inactive
- Potency [5]: inactive
- Potency [6]: inactive
